Unmarked numbers belong to inactive results.
Tests used:
Experiment in all cases: log2 ratio of Biotin-Ahx-Ub-VS probe labelling (fragment/DMSO); higher = less target engagement (more negative = stronger competition), active = hit call of the paper (q ≤ 0.05, log2 ratio ≤ -1)
Settings in all cases: compound concentration: 200 uM; treatment time: 3 h
[1] = target: T1, USP19 (UniProt O94966)
T1 sequence (whole entry): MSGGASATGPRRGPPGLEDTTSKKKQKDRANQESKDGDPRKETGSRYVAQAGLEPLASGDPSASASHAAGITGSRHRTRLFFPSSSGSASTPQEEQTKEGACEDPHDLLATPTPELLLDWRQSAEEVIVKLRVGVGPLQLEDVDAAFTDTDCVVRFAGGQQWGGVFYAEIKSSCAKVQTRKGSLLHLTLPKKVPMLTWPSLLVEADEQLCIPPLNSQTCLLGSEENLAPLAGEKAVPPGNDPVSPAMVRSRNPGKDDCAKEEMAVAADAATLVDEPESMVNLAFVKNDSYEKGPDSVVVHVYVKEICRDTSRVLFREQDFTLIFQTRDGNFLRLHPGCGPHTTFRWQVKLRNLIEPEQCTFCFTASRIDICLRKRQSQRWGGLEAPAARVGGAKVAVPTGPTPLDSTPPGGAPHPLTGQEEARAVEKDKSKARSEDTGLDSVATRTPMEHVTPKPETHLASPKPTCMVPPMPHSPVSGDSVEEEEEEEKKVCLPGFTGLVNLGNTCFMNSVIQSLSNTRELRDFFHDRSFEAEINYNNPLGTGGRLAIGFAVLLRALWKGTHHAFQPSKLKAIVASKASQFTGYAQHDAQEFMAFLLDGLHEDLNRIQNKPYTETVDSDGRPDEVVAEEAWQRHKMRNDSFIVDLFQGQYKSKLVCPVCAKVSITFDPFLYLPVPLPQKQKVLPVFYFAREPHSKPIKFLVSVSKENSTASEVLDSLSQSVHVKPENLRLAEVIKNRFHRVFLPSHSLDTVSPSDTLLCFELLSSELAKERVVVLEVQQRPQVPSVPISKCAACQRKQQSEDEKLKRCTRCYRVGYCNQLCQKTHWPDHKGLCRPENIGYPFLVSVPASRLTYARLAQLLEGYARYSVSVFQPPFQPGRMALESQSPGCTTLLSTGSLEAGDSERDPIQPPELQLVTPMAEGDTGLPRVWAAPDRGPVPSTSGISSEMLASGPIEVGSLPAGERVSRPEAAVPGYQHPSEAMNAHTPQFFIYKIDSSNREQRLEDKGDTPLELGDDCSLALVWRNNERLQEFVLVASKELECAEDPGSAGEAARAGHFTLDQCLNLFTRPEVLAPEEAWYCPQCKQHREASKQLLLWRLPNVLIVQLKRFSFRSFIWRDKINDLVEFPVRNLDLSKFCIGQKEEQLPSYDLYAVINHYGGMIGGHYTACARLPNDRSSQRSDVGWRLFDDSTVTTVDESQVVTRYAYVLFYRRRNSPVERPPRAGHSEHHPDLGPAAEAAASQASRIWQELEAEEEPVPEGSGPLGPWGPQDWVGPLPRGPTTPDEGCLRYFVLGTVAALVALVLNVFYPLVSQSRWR
Summary of the method: (§1)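 The table lists average log2 ratios of fragment over vehicle, from an unpaired t-test on global-median-normalised Spectronaut label-free quantities. Proteins with ≥2 unique peptides were used. Samples were HEK293T lysate (495 µg) treated in triplicate with fragment at 200 µM or vehicle for 3 h, then with Biotin-Ahx-Ub-VS (0.5 µM final) for 1 h, with labelled DUBs NeutrAvidin-enriched and run by diaPASEF LC-MS/MS.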

[2] = target: USP24 (UniProt Q9UPU5)
Summary of the method: as §1

[3] = target: T2, USP25 (UniProt Q9UHP3)
T2 sequence (whole entry): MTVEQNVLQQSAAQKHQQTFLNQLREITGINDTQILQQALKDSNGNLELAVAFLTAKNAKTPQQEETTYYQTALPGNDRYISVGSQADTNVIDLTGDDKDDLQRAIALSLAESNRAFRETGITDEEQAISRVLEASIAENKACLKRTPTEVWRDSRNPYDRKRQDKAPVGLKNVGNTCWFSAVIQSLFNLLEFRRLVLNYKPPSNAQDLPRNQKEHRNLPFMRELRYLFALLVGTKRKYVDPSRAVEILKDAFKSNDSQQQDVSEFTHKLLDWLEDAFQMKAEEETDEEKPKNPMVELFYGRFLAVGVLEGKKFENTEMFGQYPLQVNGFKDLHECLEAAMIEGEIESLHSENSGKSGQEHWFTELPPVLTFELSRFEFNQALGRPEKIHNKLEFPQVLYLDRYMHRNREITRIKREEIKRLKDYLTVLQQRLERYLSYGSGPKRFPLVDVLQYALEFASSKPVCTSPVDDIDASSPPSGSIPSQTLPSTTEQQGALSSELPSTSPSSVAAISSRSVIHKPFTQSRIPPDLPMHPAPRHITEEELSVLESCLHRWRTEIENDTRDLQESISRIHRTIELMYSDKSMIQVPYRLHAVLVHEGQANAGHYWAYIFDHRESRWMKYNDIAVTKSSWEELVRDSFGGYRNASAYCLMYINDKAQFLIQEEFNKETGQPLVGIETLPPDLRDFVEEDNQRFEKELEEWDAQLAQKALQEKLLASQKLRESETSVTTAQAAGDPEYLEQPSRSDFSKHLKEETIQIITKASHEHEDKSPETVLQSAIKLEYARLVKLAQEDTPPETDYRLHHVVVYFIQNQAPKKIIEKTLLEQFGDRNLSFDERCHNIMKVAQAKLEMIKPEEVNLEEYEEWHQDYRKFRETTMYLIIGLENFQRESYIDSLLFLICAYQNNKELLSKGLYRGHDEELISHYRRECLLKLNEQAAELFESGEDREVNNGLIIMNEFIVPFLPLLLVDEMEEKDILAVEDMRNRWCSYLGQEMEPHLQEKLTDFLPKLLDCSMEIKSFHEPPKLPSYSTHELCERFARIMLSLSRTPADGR
Summary of the method: as §1

[4] = target: T3, USP28 (UniProt Q96RU2)
T3 sequence (whole entry): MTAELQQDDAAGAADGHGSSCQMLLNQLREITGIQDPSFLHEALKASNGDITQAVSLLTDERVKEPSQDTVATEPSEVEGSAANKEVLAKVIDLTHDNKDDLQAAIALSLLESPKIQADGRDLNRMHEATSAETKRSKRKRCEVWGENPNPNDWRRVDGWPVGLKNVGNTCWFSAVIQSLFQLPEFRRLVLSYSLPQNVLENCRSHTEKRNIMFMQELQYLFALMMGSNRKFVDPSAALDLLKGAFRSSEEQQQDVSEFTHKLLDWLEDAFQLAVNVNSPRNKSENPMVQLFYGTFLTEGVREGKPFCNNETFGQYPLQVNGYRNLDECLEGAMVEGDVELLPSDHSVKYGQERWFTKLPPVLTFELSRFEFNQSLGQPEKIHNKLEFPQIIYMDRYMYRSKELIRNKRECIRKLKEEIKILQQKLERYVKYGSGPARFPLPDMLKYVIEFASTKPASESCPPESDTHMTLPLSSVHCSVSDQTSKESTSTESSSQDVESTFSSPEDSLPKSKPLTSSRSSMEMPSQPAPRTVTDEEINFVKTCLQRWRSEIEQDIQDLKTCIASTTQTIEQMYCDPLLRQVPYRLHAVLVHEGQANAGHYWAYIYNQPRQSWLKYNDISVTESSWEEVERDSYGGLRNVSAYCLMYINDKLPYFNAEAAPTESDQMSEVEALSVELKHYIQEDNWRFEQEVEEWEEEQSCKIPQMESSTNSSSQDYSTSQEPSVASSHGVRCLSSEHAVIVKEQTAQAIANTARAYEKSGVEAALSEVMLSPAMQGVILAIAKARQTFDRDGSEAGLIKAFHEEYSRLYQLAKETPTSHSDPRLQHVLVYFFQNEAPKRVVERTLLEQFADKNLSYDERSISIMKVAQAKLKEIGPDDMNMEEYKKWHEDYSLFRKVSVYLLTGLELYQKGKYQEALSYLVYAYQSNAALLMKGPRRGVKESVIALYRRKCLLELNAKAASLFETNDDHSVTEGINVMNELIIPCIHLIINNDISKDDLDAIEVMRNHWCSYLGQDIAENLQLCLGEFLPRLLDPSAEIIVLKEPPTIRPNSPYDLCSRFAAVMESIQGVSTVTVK
Summary of the method: as §1

Sequence of USP24 (Q9UPU5 whole entry): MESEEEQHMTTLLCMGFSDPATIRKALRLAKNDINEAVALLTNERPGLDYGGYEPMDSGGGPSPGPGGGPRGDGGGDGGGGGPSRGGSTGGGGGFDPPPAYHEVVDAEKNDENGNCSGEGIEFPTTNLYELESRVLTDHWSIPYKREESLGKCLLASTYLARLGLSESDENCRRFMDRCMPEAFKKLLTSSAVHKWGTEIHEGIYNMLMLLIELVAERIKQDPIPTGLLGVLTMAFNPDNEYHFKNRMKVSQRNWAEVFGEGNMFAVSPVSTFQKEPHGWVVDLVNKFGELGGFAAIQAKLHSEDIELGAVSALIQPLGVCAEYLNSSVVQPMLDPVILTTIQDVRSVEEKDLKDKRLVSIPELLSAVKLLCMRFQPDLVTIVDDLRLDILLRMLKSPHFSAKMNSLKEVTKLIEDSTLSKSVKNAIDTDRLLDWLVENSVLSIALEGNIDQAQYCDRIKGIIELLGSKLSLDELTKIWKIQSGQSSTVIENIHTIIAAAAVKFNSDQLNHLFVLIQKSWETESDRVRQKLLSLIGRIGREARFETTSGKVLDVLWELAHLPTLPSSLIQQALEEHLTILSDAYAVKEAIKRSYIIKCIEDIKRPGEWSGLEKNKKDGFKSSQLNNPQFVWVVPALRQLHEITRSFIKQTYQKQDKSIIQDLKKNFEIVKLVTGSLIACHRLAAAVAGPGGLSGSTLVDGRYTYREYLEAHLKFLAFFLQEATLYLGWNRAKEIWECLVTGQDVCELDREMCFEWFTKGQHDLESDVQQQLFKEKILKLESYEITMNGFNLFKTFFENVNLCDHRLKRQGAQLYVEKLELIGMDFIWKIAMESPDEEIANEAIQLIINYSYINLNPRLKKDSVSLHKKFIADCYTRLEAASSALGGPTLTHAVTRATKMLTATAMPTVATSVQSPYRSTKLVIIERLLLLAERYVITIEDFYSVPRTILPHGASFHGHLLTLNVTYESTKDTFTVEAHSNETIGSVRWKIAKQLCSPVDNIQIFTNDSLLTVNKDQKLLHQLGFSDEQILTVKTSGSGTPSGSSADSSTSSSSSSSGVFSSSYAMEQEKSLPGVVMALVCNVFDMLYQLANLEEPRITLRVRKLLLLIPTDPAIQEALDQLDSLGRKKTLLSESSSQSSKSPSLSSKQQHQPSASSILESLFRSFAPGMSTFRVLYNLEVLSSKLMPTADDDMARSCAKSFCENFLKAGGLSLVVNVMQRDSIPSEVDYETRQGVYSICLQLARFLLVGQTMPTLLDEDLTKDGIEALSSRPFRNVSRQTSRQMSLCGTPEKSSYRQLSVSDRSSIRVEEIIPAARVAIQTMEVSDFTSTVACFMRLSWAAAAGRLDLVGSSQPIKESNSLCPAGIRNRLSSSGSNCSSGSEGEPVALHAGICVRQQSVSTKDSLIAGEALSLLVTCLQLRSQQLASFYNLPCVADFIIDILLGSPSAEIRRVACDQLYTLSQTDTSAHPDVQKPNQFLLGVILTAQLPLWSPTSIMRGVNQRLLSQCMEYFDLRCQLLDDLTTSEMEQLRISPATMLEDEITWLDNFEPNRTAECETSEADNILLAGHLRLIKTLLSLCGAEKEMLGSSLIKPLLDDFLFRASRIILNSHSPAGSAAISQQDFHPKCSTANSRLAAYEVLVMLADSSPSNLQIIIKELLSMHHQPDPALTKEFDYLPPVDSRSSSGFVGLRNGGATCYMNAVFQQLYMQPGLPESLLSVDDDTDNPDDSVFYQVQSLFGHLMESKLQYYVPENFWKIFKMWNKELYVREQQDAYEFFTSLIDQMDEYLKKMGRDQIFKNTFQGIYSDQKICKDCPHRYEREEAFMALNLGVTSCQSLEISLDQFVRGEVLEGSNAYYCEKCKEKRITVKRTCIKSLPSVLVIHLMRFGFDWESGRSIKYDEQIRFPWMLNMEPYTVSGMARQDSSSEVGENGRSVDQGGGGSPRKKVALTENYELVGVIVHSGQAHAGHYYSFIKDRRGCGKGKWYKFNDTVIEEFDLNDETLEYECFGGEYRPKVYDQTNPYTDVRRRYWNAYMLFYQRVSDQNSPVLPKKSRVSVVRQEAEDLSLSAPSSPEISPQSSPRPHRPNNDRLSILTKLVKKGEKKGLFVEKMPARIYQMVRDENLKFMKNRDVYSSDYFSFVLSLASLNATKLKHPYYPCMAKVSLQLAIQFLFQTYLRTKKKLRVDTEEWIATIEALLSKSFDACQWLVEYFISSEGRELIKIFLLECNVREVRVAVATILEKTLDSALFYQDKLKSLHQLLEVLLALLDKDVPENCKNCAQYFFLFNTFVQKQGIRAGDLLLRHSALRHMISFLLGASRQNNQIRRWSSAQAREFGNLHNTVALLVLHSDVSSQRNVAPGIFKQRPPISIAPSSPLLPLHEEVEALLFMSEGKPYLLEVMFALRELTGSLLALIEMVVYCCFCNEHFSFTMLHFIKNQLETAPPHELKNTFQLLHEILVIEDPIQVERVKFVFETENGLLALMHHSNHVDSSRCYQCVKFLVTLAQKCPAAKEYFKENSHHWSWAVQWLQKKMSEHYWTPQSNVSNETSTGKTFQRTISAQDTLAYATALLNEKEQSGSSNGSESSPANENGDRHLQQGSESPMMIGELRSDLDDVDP

Question: `COc1ccc(-c2csc(NC(=O)CCl)n2)cc1` was tested. Which “log2 ratio of Biotin-Ahx-Ub-VS probe labelling” value (“log2 ratio” below) [1] did it give?
Answer: -0.674

Question: What about the “log2 ratio” value [2] of the same compound?
Answer: -1.44 (active)

Question: And the “log2 ratio” value [3]?
Answer: -0.591

Question: And the “log2 ratio” value [4]?
Answer: -0.741

From the supplement of paper PMC11732987, “Enantioselective OTUD7B fragment discovery through chemoproteomics screening and high-throughput optimisation” (Communications Chemistry, 2025)
